Test results reported in paper PMC4336329 (PLoS ONE, 2015).
In all, about 310,000 compounds went through this assay and about 2,200 (0.71%) showed an effect of 50% or more. Effects have a minus sign here. Many of the other results were omitted from the sample, so strong results are more common in it than they were.

Molecular target: human ether-à-go-go-related gene (hERG) potassium channel (human, UniProt Q12809)
Assay: primary screen, population patch clamp on CHO cells stably expressing hERG; higher = less effect of the substance

human ether-à-go-go-related gene (hERG) potassium channel, sequence (Q12809 whole entry, looked up): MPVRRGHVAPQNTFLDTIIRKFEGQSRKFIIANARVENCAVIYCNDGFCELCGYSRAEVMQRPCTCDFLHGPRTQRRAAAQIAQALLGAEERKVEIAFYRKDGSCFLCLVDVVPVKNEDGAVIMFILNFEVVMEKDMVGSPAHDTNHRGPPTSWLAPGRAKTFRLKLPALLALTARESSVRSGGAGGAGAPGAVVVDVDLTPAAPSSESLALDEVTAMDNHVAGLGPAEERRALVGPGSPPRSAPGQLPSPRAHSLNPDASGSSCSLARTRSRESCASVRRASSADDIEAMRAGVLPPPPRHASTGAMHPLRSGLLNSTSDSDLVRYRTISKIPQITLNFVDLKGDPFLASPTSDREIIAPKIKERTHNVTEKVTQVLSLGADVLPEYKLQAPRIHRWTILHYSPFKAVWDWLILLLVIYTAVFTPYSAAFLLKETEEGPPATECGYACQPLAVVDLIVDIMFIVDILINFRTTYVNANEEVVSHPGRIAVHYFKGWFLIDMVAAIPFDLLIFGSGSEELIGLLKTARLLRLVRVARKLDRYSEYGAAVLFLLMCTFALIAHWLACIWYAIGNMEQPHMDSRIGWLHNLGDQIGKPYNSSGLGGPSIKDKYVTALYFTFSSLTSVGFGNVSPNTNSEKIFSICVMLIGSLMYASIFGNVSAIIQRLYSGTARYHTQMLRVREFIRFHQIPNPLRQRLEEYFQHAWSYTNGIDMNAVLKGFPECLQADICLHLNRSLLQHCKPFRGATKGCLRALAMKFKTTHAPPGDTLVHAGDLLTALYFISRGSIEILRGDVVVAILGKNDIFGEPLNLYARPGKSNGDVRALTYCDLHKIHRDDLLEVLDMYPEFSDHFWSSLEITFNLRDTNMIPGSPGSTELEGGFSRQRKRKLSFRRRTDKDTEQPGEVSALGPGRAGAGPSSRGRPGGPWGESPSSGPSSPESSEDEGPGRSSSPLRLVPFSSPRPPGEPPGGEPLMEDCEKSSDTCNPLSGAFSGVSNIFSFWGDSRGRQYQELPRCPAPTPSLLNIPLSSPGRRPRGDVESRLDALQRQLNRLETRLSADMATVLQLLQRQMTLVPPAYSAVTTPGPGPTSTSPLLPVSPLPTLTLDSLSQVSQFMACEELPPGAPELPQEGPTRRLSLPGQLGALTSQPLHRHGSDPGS

| SMILES | hERG current change (%, negative = inhibition) at 1uM [%] |
| --- | --- |
| COc1ccc2nc3sc(C(=O)N4CCN(C)CC4)cc3cc2c1 | -12 |
| COc1ccc(C(=O)C2CCCN(CCO)C2)c(C)c1 (stereo not drawn) | 12.5 |
| COc1ccc(N2CCN(C(=O)CN3C(=O)C4CC=CCC4C3=O)CC2)cc1 (stereo not drawn) | 15.7 |
| CCCN=C(C)c1c(-c2ccccc2)[nH]n(-c2nc3ccccc3s2)c1=O | 7.75 |
| O=C(c1sc2cc(Cl)ccc2c1Cl)N1CCN(CCc2ccccn2)CC1 | -36.6 |
| Cc1cccc(OCC(O)Cn2c(=N)n(Cc3ccccc3)c3ccccc32)c1.Cl (stereo not drawn) | -16.4 |
| CCOc1cccc(CNc2ccc(O)cc2)c1OCc1ccc(Cl)cc1Cl | 10.8 |
| CC(C)Oc1ccc(N2CC(C(=O)Nc3ccc4c(c3)OCO4)CC2=O)cc1 (stereo not drawn) | 5.88 |
| CCOC(=O)C1(CCCc2ccccc2)CCN(C(=O)CSC)CC1 | 3.88 |
| COc1ccc(/C=N/NC(=O)c2ccncc2)cc1CN1CCN(c2ccc(F)cc2)CC1 | -54.2 |
| CCN1CCC(n2nccc2NC(=O)c2ccccc2Cl)CC1 | 10.5 |
| Clc1ccccc1Cc1noc(CN2CCCCC2CCc2ccccn2)n1 (stereo not drawn) | -3.35 |
| Cc1ccc(C)c(NC(=O)CCN2C(=O)c3ccccc3C2=O)c1 | 15.3 |
| O=C(CSc1nn(-c2ccc(F)cc2)c(=S)s1)NCC1CCCO1 (stereo not drawn) | -2.14 |
| O=C(Nc1ccc2c(c1)OCO2)C1CC(=O)N(CCc2ccccc2)C1 (stereo not drawn) | 4.44 |
| CCC1CCCCN1CCCCOc1cccc(Cl)c1.O=C(O)C(=O)O (stereo not drawn) | -55.6 |
| CCOC(=O)c1c(C)[nH]c(C(=O)C(C)OC(=O)c2ccc(NC(=O)CC#N)cc2)c1C (stereo not drawn) | 17.5 |
| COc1ccc(C2=[N+]([O-])C(C)(C)N(O)C2(C)C)cc1 | 10.1 |
| O=C(NCCCN1CCc2ccccc2C1)Nc1ccc(Cl)cc1 | -44.5 |
| Cn1c(=O)[nH]c(=O)c2c1nc(N1CCCCCC1)n2CCSc1nc2ccccc2o1 | 7.86 |
| O=C(CCS(=O)(=O)c1cccs1)Nc1ccc(C(=O)NC2CCN(Cc3ccccc3)CC2)cc1 | 7.84 |
| COC(=O)c1sc(C(C)(C)C)cc1CS(=O)(=O)c1ccc(Cl)cc1 | 23.7 |
| O=C(CP(=O)(c1ccccc1)c1ccccc1)N1CCCCC1 | 6.28 |
| CCc1ccc(CN(C)C(=O)c2cc(COc3cccc(C(F)(F)F)c3)on2)nc1 | 6.84 |

| SMILES | hERG current change (%, negative = inhibition) at 1uM [%] |
| --- | --- |
| CCN1CCCC1CNc1ncnc2c1[nH]c1ccc(Cl)cc12 (stereo not drawn) | -85.5 |
| O=C1NC2CCc3nc4ccccc4c(=O)n3C2=Nc2ccccc21 (stereo not drawn) | -6.24 |
| CN1CCN(c2ccc([N+](=O)[O-])cc2NC(=O)c2ccco2)CC1 | -22.4 |
| Cn1c(CCN2CCCC2)nc2cc(NS(=O)(=O)c3ccccc3)ccc21 | 6.41 |
| O=C(CSc1ccccc1)Nc1nnc(COc2ccc(Cl)cc2)s1 | 3.34 |
| COc1ccc2[nH]c(CN3CCN(CC(C)C)C(CCO)C3)c(C)c2c1 (stereo not drawn) | 5.18 |
| CCOc1ccccc1Nc1nc(N)nc(CN2CCCCC2C)n1 (stereo not drawn) | -9.01 |
| Cn1c(=O)c2c(nc(SCCN3CCOCC3)n2Cc2ccccc2)n(C)c1=O | -5.7 |
| CCCCC(C(=O)O)C(C)CC(=O)Nc1cccc(C(=O)O)c1 (stereo not drawn) | 3.02 |
| CCc1[nH]nc2c1C1(C(=O)N(Cc3ccccc3)c3ccccc31)C(C#N)=C(N)O2 (stereo not drawn) | 15.5 |
| O=C(NCc1cccnc1)Nc1ccc(Cl)cc1 | -18.3 |
| CCN(CC1CCCN(CCc2cccc(OC)c2)C1)C(=O)c1ccoc1 (stereo not drawn) | -14.5 |
| COc1ccc(OC)c(S(=O)(=O)NCC(=O)NC2CCCCCC2)c1 | 16 |
| O=C(CNC(=O)c1ccccc1F)NCCc1ccc(Cl)cc1Cl | 7.52 |
| CCc1ccccc1N(CC(=O)NC1CCCCC1)C(=O)CCC(=O)Nc1ccccn1 | 12.3 |
| CCn1cc(C(=O)NCCCN2CCCC(C)C2)c(=O)c2cc(S(=O)(=O)N(C)C3CCCCC3)ccc21 (stereo not drawn) | -82 |
| CCC1CCCCN1Cc1nc(Cc2ccccc2Cl)no1 (stereo not drawn) | 4.88 |
| CSCCC(NC(=O)COc1ccccc1)C(=O)NCCOc1ccc(C)cc1 (stereo not drawn) | 3.41 |
| O=c1[nH]c(CN2CCOCC2)nc2cc(Cl)ccc12 | 4.78 |
| O=C1CC(N2CCN(C/C=C/c3ccccc3)CC2)C(=O)N1CCc1ccccc1 (stereo not drawn) | -4.01 |
| COc1ccc(C(=O)NC2CC2)cc1OC1CCN(Cc2cnn(C)c2C)CC1 | -2 |
| O=C(OCC(=O)N1CCOCC1)c1cnc(Cl)c(Cl)c1 | -0.0536 |
| CCN(CC)CCn1c(NS(=O)(=O)c2ccc(C)cc2)nc2ccccc21 | -17.8 |
| COc1ccc(Cn2nnnc2C(c2ccc3ncccc3c2)N2CCN(C3CCCCC3)CC2)cc1 (stereo not drawn) | -79.3 |

| SMILES | hERG current change (%, negative = inhibition) at 1uM [%] |
| --- | --- |
| C/C(=N\OCC(=O)Nc1ccc(OC(F)(F)F)cc1)c1ccc2c(c1)OCCO2 | 6.61 |
| O=C(CNC(=O)c1ccc(Oc2ccccc2)cc1)OC1CCCCC1=O (stereo not drawn) | -58.8 |
| COc1ccc(C(Nc2cc(C)ccn2)c2ccc3ccc(C)nc3c2O)cc1 (stereo not drawn) | 4.46 |
| CC(=O)n1nc(-c2ccccc2)nc1NCc1cccs1 | 7.45 |
| CCc1ccc(NC(=O)Nc2cc(C(=O)NCC3CCCO3)ccc2N2CC3CC(C2)c2cccc(=O)n2C3)cc1 (stereo not drawn) | 11.3 |
| O=C1CN(S(=O)(=O)c2cccc(C(=O)O)c2)c2ccccc2N1 | 11.3 |
| Cn1c(CN2CCCC2)nc2cc(NS(=O)(=O)c3ccc(Cl)cc3)ccc21 | -31 |
| O=[N+]([O-])c1ccc(CN2CCC(Cc3ccccc3)CC2)cc1 | -9.62 |
| CSCCC(NS(=O)(=O)c1ccccc1F)C(=O)NCCCn1nc(C)cc1C (stereo not drawn) | -1.95 |
| CN1CCN(c2ccc([N+](=O)[O-])cc2C(=O)Nc2ccccc2)CC1 | -59.8 |
| COc1ccc(CNC(=O)c2cc3c(=O)n4ccccc4nc3n(Cc3cccnc3)c2=N)cc1 | -32.6 |
| Cn1c(=O)c2c(ncn2CC(=O)N2CCN(c3ccc([N+](=O)[O-])cc3)CC2)n(C)c1=O | -69.6 |
| CCc1ccc(-c2nc(CN3CCC(C(=O)NCc4ccco4)CC3)c(C)o2)cc1 | -51.1 |
| Fc1ccc(N2CCN(C3=Nc4cccc5cccc3c45)CC2)cc1 | -69.4 |
| CCC1CCCCN1CCCNC(=O)C1CCC(CNS(=O)(=O)c2c(C)cc(C)cc2C)CC1 (stereo not drawn) | -3.19 |
| CN(C)C(C)(C)C#CCC(c1ccccc1)c1ccccc1.Cl | 5.49 |
| CCC(Oc1ccccc1)C(=O)N(C)CC(=O)N(CC(C)C)c1c(N)n(CC(C)C)c(=O)[nH]c1=O (stereo not drawn) | 7.85 |
| COc1ccc(/C=C(/NC(=O)c2ccc([N+](=O)[O-])cc2)C(=O)NCCCN(C)C)cc1 | -65.3 |
| C#CCSc1nc(N)c2c(n1)OC(N)=C(C#N)C2c1cccnc1 (stereo not drawn) | 4.59 |
| CCOc1ccccc1CN1CCN(Cc2nc3ccccc3s2)CC1CCO (stereo not drawn) | -67.7 |
| O=C(c1ccc2c(c1)OCO2)C1CCCN(Cc2cc(F)ccc2-n2cccn2)C1 (stereo not drawn) | -78.2 |
| COC(=O)c1ccccc1NC(=S)NC(=O)c1ccc2c(c1)OCO2 | 20.6 |
| O=C(COC(=O)c1ncc(Cl)c(Cl)c1Cl)NC1CCS(=O)(=O)C1 (stereo not drawn) | -1.03 |
| Cn1c(=O)[nH]c(=O)c2c1nc(SCCN1CCOCC1)n2CCCc1ccccc1 | -6.15 |

| SMILES | hERG current change (%, negative = inhibition) at 1uM [%] |
| --- | --- |
| O=C(/C=C/c1ccc(F)cc1)N1CCCN(C(=O)/C=C/c2ccc(F)cc2)CC1 | -84.7 |
| CC1CCCCN1C(=O)Nc1cccc(C(F)(F)F)c1 (stereo not drawn) | 9.57 |
| Cc1cccn2c(=O)c3cc(C(=O)NCc4cccnc4)c(=N)n(C(C)C)c3nc12 | -67.3 |
| Cc1cccc(NC(=O)Nc2c(C)n(C)n(-c3ccccc3)c2=O)c1 | 9.37 |
| Cn1cc(-c2nnnn2-c2ccccc2)c(=O)c2ccccc21 | 1.73 |
| CN1CCN(CCCNC(=O)c2ccc(CSCc3cccc(Cl)c3)o2)CC1 | 1.54 |
| Cc1onc(-c2c(Cl)cccc2Cl)c1C(=O)O/N=C(\C#N)c1ccccc1 | 7.14 |
| Cn1c(Cn2nnc(-c3ccccc3)n2)nnc1SCc1ccccc1Cl | 5.26 |
| CCOC(=O)Cc1csc(NC(=O)c2ccc(OC)c(OC)c2)n1.Cl | -6.29 |
| Cc1ccccc1Nc1nc(N)nc(COC(=O)c2cccc(S(=O)(=O)N(C)C)c2)n1 | 8.43 |
| NC(=O)c1nsc(C(=O)N(c2ccccc2F)C(C(=O)NCc2ccccc2)c2ccc(O)cc2)c1N (stereo not drawn) | 8.51 |
| CCCn1ncc(CN2CCC(n3nccc3NC(=O)c3ccccc3Cl)CC2)c1C | -47.6 |
| CCc1ccc(-n2nnnc2SCC(=O)Nc2ccc(NC(C)=O)cc2)cc1 | 20.4 |
| Br.CCCCn1c(=N)n(CCOc2ccc(C)cc2)c2ccccc21 | -59.6 |
| Cc1cc(C)c2cc(CN(CCN3CCCC3)C(=O)Nc3ccc(F)cc3)c(=O)[nH]c2c1 | -57.9 |
| O=C(CCN1CCN(C/C=C/c2ccccc2)CC1)Nc1ccccc1F.O=C(O)C(=O)O | -81.2 |
| Cc1nccn1CC(O)COc1ccc([N+](=O)[O-])cc1 (stereo not drawn) | -41.3 |
| COc1ccc(C(=O)N2CCN(C3CCCCC3)CC2)cc1OC.O=C(O)C(=O)O | -74.2 |
| CCOC(=O)N1CCC(NC(=O)C2CCCN(Cc3nc(-c4cccc(C)c4)oc3C)C2)CC1 (stereo not drawn) | -24.2 |
| Cc1c(C(=O)N(CCc2ccccc2)Cc2ccccc2)cccc1[N+](=O)[O-] | 12.7 |
| CCCCC(c1nnnn1C1CCCC1)N1CCN(C2CCCC2)CC1.Cl (stereo not drawn) | -82 |
